The list is not random: actives were taken first. Their share in the collection is about 8.7%.
Smad3 FoxH1 inh: Smad3/FoxH1 peptide binding inhibitors, primary screen, biochemical, TR-FRET; TR-FRET Smad3/Dy647-FoxH1 peptide binding, europium anti-His; inhibition, % at 25 µM; 88,000 tested, 0.29% active;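 active = compounds that reduce the energy-transfer binding signal between the protein and its labelled peptide by more than half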;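 note: 0% = Smad3 plus labelled peptide maximal FRET and 100% = peptide-only background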
PostGolgi yeast: phenotypic screen on post-Golgi transport, primary screen | inhibition, % at 10 µM | 98,000 tested, 0.9% active | post-Golgi transport phenotypic cell assay;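 note: yeast cells grown in 1536-well plates; yeast grown about 18 h at 30C before absorbance read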
PostGolgi ctrl: growth inhibition of yeast control strain, primary screen, counter-screen for post-Golgi transport modulator project. efflux-deficient yeast background strain, growth absorbance A615, 16 h. 98,000 tested, 5% active. inhibition, % at 10 µM
hDAT+cocaine: changed hDAT dopamine uptake under cocaine IC80, either direction, primary screen, cocaine antagonist project, cell-based, LLC-PK1 hDAT, [14C]-dopamine uptake, MLSMR; B-score at 10 µM; Sodium-dependent dopamine transporter (Homo sapiens), Q01959; LLC-PK1 hDAT cells, [14C]-dopamine uptake with cocaine IC80; actives deviate in either direction; 110,000 tested, 1.3% active;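 active = Z score or B-score, a plate-position-corrected score, falls beyond the plate's 99.7% confidence bounds, in either direction; inactive = both scores lie inside the 99.7% bounds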;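 note: scored against the spread of the other compound wells on the same plate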
Target sequence (Q01959 whole entry, looked up): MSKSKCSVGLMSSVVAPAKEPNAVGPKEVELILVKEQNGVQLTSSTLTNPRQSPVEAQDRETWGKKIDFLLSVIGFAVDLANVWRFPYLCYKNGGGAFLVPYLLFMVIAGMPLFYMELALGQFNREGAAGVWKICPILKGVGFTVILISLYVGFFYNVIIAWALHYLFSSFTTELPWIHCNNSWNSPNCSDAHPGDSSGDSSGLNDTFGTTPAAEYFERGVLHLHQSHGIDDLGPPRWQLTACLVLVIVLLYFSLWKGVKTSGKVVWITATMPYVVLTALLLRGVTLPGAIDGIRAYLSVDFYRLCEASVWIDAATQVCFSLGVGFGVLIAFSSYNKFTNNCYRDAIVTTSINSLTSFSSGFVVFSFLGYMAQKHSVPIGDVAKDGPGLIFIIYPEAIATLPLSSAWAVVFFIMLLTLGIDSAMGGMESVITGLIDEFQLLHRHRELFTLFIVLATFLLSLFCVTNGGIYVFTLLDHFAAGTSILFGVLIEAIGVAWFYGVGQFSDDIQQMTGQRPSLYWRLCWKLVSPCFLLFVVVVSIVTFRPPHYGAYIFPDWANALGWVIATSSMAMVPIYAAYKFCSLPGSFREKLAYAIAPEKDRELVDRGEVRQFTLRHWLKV
Cav32 inh: Cav3.2 calcium influx blockers – cell-based, Fluo-4 calcium fluorescence, FDSS, MLSMR library, primary screen; 100,000 tested, 4% active; Voltage-dependent T-type calcium channel subunit alpha-1H (Homo sapiens), O95180; Cav3.2-expressing cells; active compounds read low; B-score at 10 µM; AID 449739, 2010;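 active = single-dose well whose peak fluorescence ratio is a statistical outlier from its plate by either plate-standardised score or position-corrected B-score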
TNAP act DEA: human TNAP enzyme activators, primary screen, biochemical, luminescent, intermediate phosphate acceptor level. Alkaline phosphatase, tissue-nonspecific isozyme (Homo sapiens), P05186. purified TNAP, CDP-star luminescence, 100 mM DEA, 30 min; active compounds read high; scale: 0 levamisole-inhibited, 1 vehicle-only enzyme. activation factor at 20 µM. 64,000 tested, under 10 active;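 active = activation factor of at least 2 at 20 µM, relative to controls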
* hit, by the source's call; . = no result shown. Cut-off read from the data, not from the text of the source, unless noted: active = inhibition above about 30%; inactive = the rest.

SMILES	Smad3 FoxH1 inh	PostGolgi yeast	PostGolgi ctrl	hDAT+cocaine	Cav32 inh	TNAP act DEA
CCN(CC)S(=O)(=O)c1ccc(NC(=O)CN(c2cccc(C)c2)S(C)(=O)=O)cc1	14	.	.	1.1	-4.4*	.
COc1ccc(N2CCN(c3nc(NCCO)nc(N4CCOCC4)n3)CC2)cc1	4	-4	31*	0.11	1.1	0.9
CCn1c(SCc2nc(-c3ccccc3)no2)nnc1-c1cccs1	-2	5	14	0.72	-0.79	.
COc1ccc(/C=C/C(=O)NC(=S)NNC(=O)Cc2cccs2)cc1	.	2	-15	.	.	.
COc1ccc(NC(=O)c2ccc(-c3ccccc3Cl)o2)cc1	.	.	.	0.12	-1.2	.
Cc1nn(Cc2ccc(Cl)cc2Cl)c(C)c1NC(=O)NC12CC3CC(CC(C3)C1)C2	.	17	16	1.2	-4.2*	.
CCCC(=O)Nc1ccc2oc(-c3ccc(OC)c(Br)c3)nc2c1	-12	7	7	-0.013	0.47	0.9
CCc1nnc(NC(=O)CSc2nnc(-c3cc4ccccc4cc3O)n2CC)s1	9	11	7	0.89	-1.7	0.8
Cn1c(=O)c2c(nc(CN3CCN(Cc4ccccc4)CC3)n2Cc2ccccc2)n(C)c1=O	-4	-1	17	0.34	1.6	0.9
Cc1cccc(CN2C(=O)N/C(=C/c3cc(C)n(-c4ccccn4)c3C)C2=O)c1	.	-1	7	0.35	0.23	.
O=c1ccccn1Cc1c(Cl)cccc1Cl	1	2	4	-0.72	-1.1	.
O=C(c1ccc(Br)o1)N1CCN(c2ccc3nnc(-c4ccccc4)n3n2)CC1	-6	8	10	0.56	3.6*	0.9
COCCOC(=O)C1=C(C)NC2=C(C(=O)CCC2)C1c1ccc(N(C)C)cc1 (configuration not stated)	-8	.	.	3.1*	0.97	1.1
O=c1c2nnn(Cc3ccccc3)c2ncn1-c1ccccc1	-3	-3	34*	0.51	0.25	1
COc1ccc(C2CC(C(F)(F)F)n3nc(C(=O)NCCN4CCOCC4)cc3N2)cc1 (configuration not stated)	.	1	4	-0.1	0.076	1
O=c1[nH]c(CSc2nnc(COc3ccccc3)n2-c2ccccc2)nc2ccccc12	2	-3	25	2.4	-3.9*	0.7
CC(C)Cc1nc(N2CCN(C(=O)c3ccco3)CC2)c(C#N)c2c1CCC2	6	1	14	1.2	-7.9*	0.9
Cc1nn(-c2ccccc2)c2sc(C(=O)N3CCCCC3)cc12	14	-1	23	0.069	-1.6	1
COc1ccc(C(=O)Nc2ccc(Cl)cc2C(=O)NCc2ccco2)cc1OC	2	-4	12	-0.0068	-1.5	0.9
O=C(/C=C/c1cc([N+](=O)[O-])ccc1OC(F)F)NCc1ccc(F)cc1	.	-7	-2	0.23	-6.1*	.
CCn1c(SCC(=O)Nc2nc(-c3ccccc3)cs2)nnc1-c1ccccc1O	11	3	42*	-0.011	.	1
Clc1ccc(OCCN2CCCCC2)c(Cl)c1	7	18	8	0.092	-2.1	.
C[C@@H]1CC=C[C@H]2[C@H]1C(=O)N(Cc1ccccc1)[C@H]2c1ccc2ccccc2c1Br	.	.	.	-0.01	-1.6	.
CCOC(=O)c1c(C)cc(C)n2c1nc1ccccc12	5	6	23	0.094	0.96	.
O=C(NCCCn1ccnc1)c1ccc(S(=O)(=O)N2CCCCCC2)cc1	-12	0	12	3.1*	0.41	.
SMILES	Smad3 FoxH1 inh	PostGolgi yeast	PostGolgi ctrl	hDAT+cocaine	Cav32 inh	TNAP act DEA
Cc1cc(C)n2nc(SCc3nnc(SCc4ccccc4Cl)s3)nc2n1	.	-2	36*	0.065	-0.079	.
Cc1ccc(-n2ccc(=O)c(-c3ccnc(SCc4cccc(Cl)c4)n3)n2)cc1	.	-12	19	-0.34	0.0053	.
Cc1nnc(NC(=O)c2ccc(Br)cc2)s1	.	-1	-2	-0.67	-0.0022	.
CN1CC(c2ccccc2Cl)C2(COc3ccccc3C2=O)C12C(=O)Nc1ccccc12 (configuration not stated)	.	2	46*	0.26	-3.6	.
Cc1cccc(C)c1NC1=NC(=S)N(c2ccccc2)C12CCOC(C)(C)C2 (configuration not stated)	-4	-8	6	0.047	-0.84	.
c1ccc(-c2nc(CSc3n[nH]c(-c4cccs4)n3)cs2)cc1	5	-1	34*	4.1*	-5.1	.
CCN(CC)C(=O)CSc1nc(-c2cccs2)cc(-c2cccs2)c1C#N	-10	.	.	1.3	-6*	.
CCOC(=O)C1CCN(C(c2cccc(OC)c2)c2sc3nc(C)nn3c2O)CC1 (configuration not stated)	7	5	0	1.6	-0.2	0.9
CCc1ccc(N/C(SCc2ccccc2C)=C(/C#N)C(=O)NCc2ccco2)cc1	.	17	0	2.1	-5.4*	.
CCCCOc1ccc(CN2CCC(O)CC2)cc1	-5	5	3	-1.2	0.54	0.9
c1ccc(CN2CC[C@@H](CNc3ncnc4ccccc34)C2)cc1	10	.	.	.	.	.
O=C(OCc1ccc(F)cc1)c1ccc2c(c1)-c1ccccc1C2=O	.	2	38*	-0.057	0.17	.
CCCNC(=O)c1ccc2nc(-c3ccccc3)c(-c3ccccc3)nc2c1	.	10	27	-1.3	-0.64	.
Cc1cccc(OCCn2c(-c3ccco3)nc3ccccc32)c1	6	12	30*	0.064	-2.8	.
S=C(NCCSCc1ccc(Cl)c(Cl)c1)Nc1ccccc1	.	.	.	0.86	-1.5	.
CC(=O)N1CCC(=NNS(=O)(=O)c2ccc(C)c([N+](=O)[O-])c2)CC1	.	-7	2	-0.029	0.14	.
O=C(C(NS(=O)(=O)c1cccs1)c1ccccc1)N1CCN(c2ccccc2F)CC1 (configuration not stated)	-3	-3	18	-0.14	0.026	.
c1ccc2c(c1)CCN(c1nc3ccccc3n3cnnc13)C2	-3	-5	43*	2.2	.	0.9
COc1ccc(-c2oc(NC(=O)CCl)c(C#N)c2-c2ccc(OC)cc2)cc1	-7	28	50*	-1.6	0.69	.
N#Cc1c(NC(=O)Cn2cnc3ccccc3c2=O)oc(-c2ccccc2)c1-c1ccccc1	6	14	-1	-0.47	-10*	1
O=C(Nc1nnc(SCc2ccc(F)cc2)s1)C1Cc2ccccc2CN1C(=O)c1ccco1 (configuration not stated)	-2	-8	2	-0.11	-5.7*	.
C[N@@+]1(CCC(=O)c2ccccc2)CC[C@H]2CC[C@H](C2)C1	-64	.	.	.	.	.
Cn1c(CNc2nc(-c3ccccc3)cs2)nnc1SCC(=O)N1CCc2ccccc21	0	-10	-1	-0.26	-4.6*	0.8
CN(Cc1cccs1)c1ncnc2sccc12	.	3	17	-0.88	0.78	0.9
